The values below come from PubChem BioAssay.

“And” between values parts separate entries of the source, which are not always exact repeats. Equal entries are not always repeated. For part of these data: Entries with a potency or affinity are not part of this list.

Assay [1] in a line: blockers of polyQ-driven CASP3 activation – cell-based (AID 1583). Conditions: polyglutamine-induced caspase-3 activation, cell assay; stronger effect = higher value;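 tested at 10 µM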.
Assay [2] in a line: yeast 75Q aggregation reduction – 75Q-TubU reporter (AID 1593). The note with it: Yeast 75Q polyglutamine aggregation reporter.
Assay [3] can be described thus: restoration of touch response, mutant HTT neurons – whole organism, C. elegans mechanosensory neurons, N-terminal huntingtin (AID 1599). The note with it: C. elegans polyQ-huntingtin mechanosensory neurons, stronger effect = higher value.
Assay [4] is described as follows: blockers of cytochrome c efflux from mitochondria – biochemical, purified mitochondria (AID 1603).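 Further: mouse liver mitochondria challenged with calcium chloride; signal normalized to the plate average as 100%.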 Conditions: stronger effect = lower value.
Assay [5] in a line: polyglutamine aggregate formation blockers (AID 1604). Conditions: polyglutamine-induced protein aggregation inhibition assay; stronger effect = higher value; tested at 2.5 µM.

For the molecule `O=C1c2cccc(O)c2C(=O)c2c(O)cccc21`, the inhibition in assay [1] is -36.4%. In assay [2], the score was -0.3. The rescue above control in assay [3] was -2. In addition, in assay [4], the cytochrome c release ratio is 1.21. This molecule had an inhibition of aggregation in assay [5] of 58.9%.

Take `CCn1cc(C(=O)O)c(=O)c2cnc(N3CCNCC3)nc21`: the inhibition in assay [1] was -5.14%. Further, the score in assay [2] was determined as 1.35. This molecule also showed a rescue above control in assay [3] of 5.83. For the same molecule, the cytochrome c release ratio in assay [4] worked out at 0.98. In assay [5], this molecule gave an inhibition of aggregation of 72.4%.

For the molecule `CCN(CC)C(=O)c1cccc(C)c1`, in assay [1], the inhibition worked out at 9.84%. Besides, the score in assay [2] amounted to 1.21. Besides, the rescue above control in assay [3] is -4.11. Further, in assay [4], the cytochrome c release ratio came to 1.07. The inhibition of aggregation in assay [5] came to 28.8%.

`N[C@@H](CCC(=O)N[C@@H](CS)C(=O)NCC(=O)O)C(=O)O`: in assay [1], the inhibition turned out to be 17.6%. The same molecule returned a score in assay [2] of 1.4. The rescue above control in assay [3] is -4.11. Moreover, the cytochrome c release ratio in assay [4] amounted to 0.98. The same molecule returned an inhibition of aggregation in assay [5] of 45.5%.

Regarding `NC(=O)c1ccc([N+](=O)[O-])cc1Cl`, in assay [1], the inhibition stood at 5.22%. For the same molecule, the score in assay [2] came to 1.24. Moreover, in assay [3], the rescue above control turned out to be 31.2. For the same molecule, in assay [4], the cytochrome c release ratio came to 1.06. This molecule showed an inhibition of aggregation in assay [5] of 82.5%.

Turning to `CCC(=O)c1c(O)cc(O)cc1O`, the inhibition in assay [1] was determined as 6.37%. In assay [2], the score worked out at 0.94. Further, the rescue above control in assay [3] is -3.67. Further, the cytochrome c release ratio in assay [4] is 1.29. The molecule also displayed an inhibition of aggregation in assay [5] of 38.9%.

For the molecule `NC(=O)c1ccccc1O`, the inhibition in assay [1] is -13.1%. The score in assay [2] came out at 1.55. This molecule had a rescue above control in assay [3] of 9.08. Besides, in assay [4], the cytochrome c release ratio turned out to be 0.7. The inhibition of aggregation in assay [5] was found to be 78.1%.

Regarding `CN(C)CCCN1c2ccccc2Sc2ccc(C(F)(F)F)cc21`, in assay [1], the inhibition was found to be 30.2%. In addition, the score in assay [2] came to 1.13. The rescue above control in assay [3] amounted to 19.8. In assay [4], the cytochrome c release ratio was 0.7. Moreover, the inhibition of aggregation in assay [5] turned out to be 76%.

For `CC(=O)Nc1ccccc1`, in assay [1], the inhibition was 14.3% and 16.3%. The score in assay [2] is 1.29 and 1.35. Also, the rescue above control in assay [3] is -5.57 and 2.9. For the same molecule, in assay [4], the cytochrome c release ratio was 1.36 and 1.09. Moreover, the inhibition of aggregation in assay [5] was 42.4% and 85.9%.

For `CN1CCCN=C1COC(=O)C(O)(c1ccccc1)C1CCCCC1` (stereo not given), in assay [1], the inhibition is 21.6%. In addition, the score in assay [2] came out at 1.24. In assay [3], this molecule returned a rescue above control of 4.84. In assay [4], the cytochrome c release ratio came out at 0.8. Further, the inhibition of aggregation in assay [5] amounted to 60.8%.

Turning to `Nc1ccc(S(=O)(=O)Nc2nccs2)cc1`, in assay [1], the inhibition is 6.1%. Also, in assay [2], the score came out at 1.37. In assay [3], the rescue above control is -1.24. For the same molecule, the cytochrome c release ratio in assay [4] was found to be 0.85. The same molecule yielded an inhibition of aggregation in assay [5] of 66.2%.

For the molecule `CN1C(C(=O)Nc2ccccn2)=C(O)c2sccc2S1(=O)=O`, in assay [1], the inhibition is -15.4%. This molecule also registered a score in assay [2] of 0.84. Moreover, the rescue above control in assay [3] is -5.04. Also, the cytochrome c release ratio in assay [4] was found to be 1.03. For the same molecule, in assay [5], the inhibition of aggregation was determined as 69.7%.

With `Cc1cc(NC(=O)C2=C(O)c3ccccc3S(=O)(=O)N2C)no1`, the inhibition in assay [1] was determined as 49.9%. The score in assay [2] came out at 0.18. Further, the rescue above control in assay [3] is -11.8. For the same molecule, the cytochrome c release ratio in assay [4] stood at 1.04. In addition, in assay [5], the inhibition of aggregation is 72.2%.

Take `Cc1cc(CC(=O)O)n(C)c1C(=O)c1ccc(Cl)cc1`: in assay [1], the inhibition was -20.4%. This molecule gave a score in assay [2] of 0.85. The molecule further gave a rescue above control in assay [3] of 20.8. Moreover, the cytochrome c release ratio in assay [4] came out at 0.92. For the same molecule, in assay [5], the inhibition of aggregation was 83.3%.

With `Cn1c(=O)c2c(ncn2CC(O)CO)n(C)c1=O` (stereo not given), the inhibition in assay [1] was -0.09%. In assay [2], this molecule displayed a score of 1.08. Moreover, the rescue above control in assay [3] is -16.2. The cytochrome c release ratio in assay [4] worked out at 1.19. Also, in assay [5], the inhibition of aggregation was determined as 21.9%.

On to `CC(=O)NS(=O)(=O)c1ccc(N)cc1`, for which the inhibition in assay [1] worked out at 11.3%. In assay [2], this molecule came in with a score of 1.36. For the same molecule, the rescue above control in assay [3] was -14.1. Also, the cytochrome c release ratio in assay [4] came to 1.02. Further, in assay [5], the inhibition of aggregation was determined as 48.5%.

In the case of `Cc1c(C(N)=O)cc([N+](=O)[O-])cc1[N+](=O)[O-]`, in assay [1], the inhibition was -1.96%. Besides, in assay [2], the score came to 1.25. For the same molecule, in assay [3], the rescue above control came out at 5.37. Besides, the cytochrome c release ratio in assay [4] turned out to be 1.17. This molecule showed an inhibition of aggregation in assay [5] of 82.7%.

Regarding `CC(=O)OC/C=C(C)/C=C/C=C(C)/C=C/C1=C(C)CCCC1(C)C`, the inhibition in assay [1] was -4.49%. The score in assay [2] is 1.02. In addition, in assay [3], the rescue above control turned out to be 0.33. For the same molecule, the cytochrome c release ratio in assay [4] turned out to be 1.12. The molecule also came in with an inhibition of aggregation in assay [5] of 85.2%.
